From PubChem BioAssay AID651710 (Broad Institute, 2012)
Among all 360,000 compounds or so, about 1,600 (0.44%) were called active.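 How the source made its calls: active means every replicate showing at least 50% inhibition; inconclusive means mean inhibition at least 50% but not in every replicate; inactive means the rest.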 Only a selection was taken, and actives are over-represented in it overall.

target: DNA repair protein RAD52 homolog (Homo sapiens) (UniProt P43351); test: RAD52 DNA annealing inhibitors, primary screen, biochemical, FRET, single point, set 2 (AID 651710); conditions: recombinant RAD52 DNA annealing, FRET fluorescence; at 18.7 µM; active compounds read high
Sequence (P43351 whole entry, looked up): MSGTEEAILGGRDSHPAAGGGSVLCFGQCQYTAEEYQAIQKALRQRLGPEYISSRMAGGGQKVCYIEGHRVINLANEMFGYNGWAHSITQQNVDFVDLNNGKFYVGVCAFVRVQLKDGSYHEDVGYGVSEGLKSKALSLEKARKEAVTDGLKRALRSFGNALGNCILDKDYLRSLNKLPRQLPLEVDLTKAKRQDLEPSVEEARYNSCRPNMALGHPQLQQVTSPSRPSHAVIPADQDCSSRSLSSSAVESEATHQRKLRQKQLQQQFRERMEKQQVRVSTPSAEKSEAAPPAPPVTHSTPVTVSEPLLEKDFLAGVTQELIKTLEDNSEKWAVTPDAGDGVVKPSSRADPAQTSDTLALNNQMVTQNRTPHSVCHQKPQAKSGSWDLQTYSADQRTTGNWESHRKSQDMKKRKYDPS

inhibition, inactive:
CO[C@H]1CN(C)C(=O)c2ccc(NC(=O)c3cnccn3)cc2OC[C@H](C)N(C)C[C@@H]1C 2.76%
COc1ccc(C#Cc2ccc3c(c2)[C@]2(C(=O)N3)[C@H](C(=O)N3CCCCCCC3)[C@H]3C(=O)O[C@H](c4ccccc4)[C@H](c4ccccc4)N3[C@@H]2c2ccc(O)cc2)cc1 0.035%
O=C(/C=C/c1ccc(Cl)cc1)Nc1ccc(Br)cn1 -0.893%
COc1ccc(NC(=O)N(C)C[C@@H]2Oc3c(NS(C)(=O)=O)cccc3C(=O)N([C@H](C)CO)C[C@H]2C)cc1 1.83%
C[C@H]1CN([C@@H](C)CO)C(=O)Cc2cc(NC(=O)Nc3ccc(F)cc3)ccc2O[C@@H]1CN(C)C(=O)NC1CCCCC1 -2.6%
COCC(=O)N1CC(=O)N2[C@H](CO)[C@@H](c3ccc(-c4ccncc4)cc3)[C@H]2C1 -7.77%
Cc1ccc(-c2ccc3c(c2)O[C@H](CN(C)C)[C@@H](C)CN([C@@H](C)CO)S3(=O)=O)cc1 19.5%
C[C@@H](NC(=O)C[C@H]1C[C@@H]2c3cc(NC(=O)c4ccc5c(c4)OCO5)ccc3O[C@@H]2[C@@H](CO)O1)c1ccccc1 8.57%
Cn1cnc(S(=O)(=O)N[C@H]2C=C[C@H](CC(=O)NCC3CCCCC3)O[C@@H]2CO)c1 2.08%
Cc1ccc(C(=O)N/C(=C\c2ccc(F)cc2)C(=O)NCCN2CCOCC2)cc1 -4.68%
C[C@H](CO)N1C[C@H](C)[C@@H](CN(C)Cc2ccc(Cl)c(Cl)c2)Oc2ccc(NS(=O)(=O)c3ccccc3)cc2C1=O -11.9%
N#Cc1cccc(-c2ccc(C3[C@H]4CNC[C@@H]3N4Cc3cncnc3)cc2)c1 (stereo not given in full) -10.4%
C[C@@H]1CCCCO[C@@H](CN(C)C)[C@@H](C)CN([C@H](C)CO)C(=O)c2cc(NC(=O)c3ccncc3)ccc2O1 -19.4%
O=C(C1CCCCC1)N1CC(=O)N2[C@H](CO)[C@@H](c3ccc(-c4ccccc4F)cc3)[C@@H]2C1 -8.61%
CS(=O)(=O)N1[C@H](C(=O)NCc2ccncc2)[C@@H](CO)[C@@H]2Cn3c(ccc(C4=CCCCC4)c3=O)[C@@H]21 -1.92%
COc1ccccc1C#Cc1ccc([C@H]2[C@H](CO)N3CCCCN(C(=O)C4CCC4)C[C@@H]23)cc1 -21.5%
C[C@H]1CN([C@@H](C)CO)C(=O)c2cccc(NS(=O)(=O)c3cn(C)cn3)c2O[C@H]1CN(C)C(=O)Nc1ccc2c(c1)OCO2 -13.3%
Cc1ccc(COc2ccc(C(=O)NN)cc2)cc1 -18.7%
CCCC(=O)Nc1ccc2c(c1)C(=O)N(C)C[C@H](OC)[C@@H](C)CN[C@H](C)CO2 -5.47%
C[C@H](CO)N1C[C@H](C)[C@@H](CN(C)Cc2ccc(-c3ccccc3)cc2)Oc2ccc(NC(=O)CCC(F)(F)F)cc2CC1=O 23.2%
N#C[C@@H]1[C@H](c2ccccc2C2=CCCCC2)[C@@H](CO)N1S(=O)(=O)c1cccc(F)c1 -3.37%
Cc1cccc(C)c1OCCN1CCOCC1 -1.02%
COc1ccc(NC(=O)N(C)C[C@@H]2Oc3c(NS(=O)(=O)c4ccc(OC)cc4)cccc3C(=O)N([C@H](C)CO)C[C@@H]2C)cc1 -3.75%
COCc1c(C(=O)OCC(=O)Nc2ccc(OC(F)F)cc2)oc2ccccc12 -1.64%
COCCOC(=O)N1C(=O)[C@@]2(c3cc(C#CCNC(N)=O)ccc31)[C@H](C(=O)N1CCN(c3ncccn3)CC1)[C@H]1C(=O)O[C@H](c3ccccc3)[C@H](c3ccccc3)N1[C@@H]2c1ccccc1OCCO 31.5%
O=C(C[C@@H]1CC[C@@H]2[C@H](COC[C@H](O)CN2S(=O)(=O)c2ccc(Cl)cc2)O1)N[C@@H]1CCN(Cc2ccccc2)C1 17.8%
OC[C@H]1[C@H](c2ccc(-c3cccnc3)cc2)[C@H]2CN(Cc3ccccn3)CCCCN21 -13.2%
CCCn1c2ccccc2c2cnn(CC(=O)NCCCN3CCCCC3CC)c(=O)c21 (stereo not given) 6.95%
Cc1noc(C)c1NC(=O)Nc1cccc2c1O[C@@H](CN(C)C(=O)Nc1ccc(C(F)(F)F)cc1)[C@@H](C)CN([C@@H](C)CO)C2=O -2.22%
Cc1ccccc1S(=O)(=O)NCC[C@@H]1CC[C@@H](NS(=O)(=O)c2ccccc2C)[C@@H](CO)O1 -0.528%
Cc1c(CCOC(=O)c2cc([N+](=O)[O-])ccc2Cl)sc[n+]1CCCCS(=O)(=O)[O-] -6.18%
C[C@@H]1CCCCO[C@@H](CN(C)S(=O)(=O)c2ccc(F)cc2)[C@@H](C)CN([C@@H](C)CO)C(=O)c2cc(NS(=O)(=O)c3cccs3)ccc2O1 -29.4%
O=C(C[C@@H]1CC[C@H]2[C@@H](COC[C@H](O)CN2S(=O)(=O)c2ccccc2)O1)NCCN1CCCC1 8.64%
Cc1ccc(-c2ccc3c(c2)O[C@H](CN(C)C(=O)Nc2ccc(C(F)(F)F)cc2)[C@@H](C)CN([C@H](C)CO)S3(=O)=O)cc1 -8.45%
COc1ccccc1C(=O)N1O[C@]23C=C[C@]14C[C@@H](O)CC[C@]4(C)C2CC[C@]1(C)[C@@H]([C@H](C)/C=C/[C@H](C)C(C)C)CC[C@H]13 (stereo not given in full) -15.6%
CC(=O)N1[C@@H](CO)[C@H](c2ccccc2)[C@@H]1CN(C(=O)c1ccccc1)C(C)C -18%
COc1ccc(-c2nn(-c3ccccc3)cc2/C=C\C(=O)N2CCOCC2)cc1[N+](=O)[O-] -18.6%
CSc1ccccc1NC(=O)COC(=O)CCCOc1ccc(C)cc1 -13.4%
Cc1noc(C)c1S(=O)(=O)N(C)C[C@H]1Oc2ccc(NC(=O)CCN3CCOCC3)cc2CC(=O)N([C@H](C)CO)C[C@H]1C -2.41%
C[C@H]1CN([C@@H](C)CO)C(=O)c2cccc(NC(=O)C3CCOCC3)c2O[C@@H]1CN(C)C(=O)Nc1cccc2ccccc12 6.23%
COc1cccc(NC(=O)N[C@H]2C=C[C@H](CC(=O)NCc3ccccn3)O[C@@H]2CO)c1 -25.9%
CC=Cc1ccc2n(c1=O)C[C@@H]1[C@@H](CO)[C@H](C(=O)NCCCN3CCOCC3)[C@H]2N1Cc1cocn1 (mixture of isomers) -8.14%
O=C(C[C@H]1CC[C@@H](NC(=O)c2ccc(F)cc2)[C@@H](CO)O1)NCc1ccncn1 -0.457%
S=C(NCCCc1cnc[nH]1)NCCCN(Cc1ccc(Cl)c(Cl)c1)c1ccc(Br)cn1 -1.73%
O=C(NCCc1ccccn1)c1cc(-c2ccc(Cl)cc2)nc2ccccc12 -15.9%
C/C=C/c1ccc(C2[C@H]3CNC[C@@H]2N3Cc2cccc(OC)c2)cc1 (stereo not given in full) -8.08%
CCCc1cn(CC[C@H]2CC[C@@H](NC(=O)C3CCOCC3)[C@@H](CO)O2)nn1 -2.7%
CO[C@@H]1CN(C)C(=O)c2ccc(NC(=O)Nc3ccccc3)cc2OC[C@@H](C)N(C(=O)CN(C)C)C[C@H]1C 5.57%
C[C@@H]1CN([C@H](C)CO)C(=O)c2cc(NS(=O)(=O)c3cccs3)ccc2O[C@@H](C)CCCCO[C@@H]1CN(C)S(=O)(=O)c1cccs1 -0.96%
C[C@@H]1CN([C@@H](C)CO)C(=O)c2cc(NC(=O)Nc3ccc4c(c3)OCO4)ccc2O[C@@H](C)CCCCO[C@@H]1CN(C)Cc1ccccc1 -6.98%
C[C@H]1CN([C@@H](C)CO)C(=O)Cc2cc(NS(=O)(=O)c3ccc(Cl)cc3)ccc2O[C@@H]1CN(C)S(=O)(=O)c1ccccc1 0.925%
CC=Cc1ccc2n(c1=O)C[C@@H]1[C@@H](CO)[C@H](C(=O)NCCC)[C@H]2N1C(=O)C1CC1 (mixture of isomers) 6.42%
CN(C)C(=O)c1cccc(-c2cnc3c(NC=O)cc(-c4ccc(C(=O)N5CCOCC5)cc4)cn23)c1 -29%
Cc1cc(N2CCN(C)CC2)nc2ccc(NC(=S)N3CCOCC3)cc12 46.4%
Cc1cccc(N(C)C(=O)c2cc3c(=O)[nH]c4ccc(C)cc4c3s2)c1 -6.65%
CCN(CC)CCC(c1cc(OC)c(OC)c(OC)c1)c1c(OC)cc(OC)c2c(-c3ccccc3)cc(=O)oc12 (stereo not given) 46.3%
COCCNc1nc(Nc2ccccc2Cl)c2sc(-c3ccccc3)cc2n1 -21.9%

inhibition, active:
CN(Cc1ccccc1F)c1cc2c(c3c1ccn3C)C1CCC2O1 (stereo not given) 61%
OC[C@H]1[C@@H](c2ccc(/C=C/c3ccccc3)cc2)[C@H]2CN(Cc3cccnc3)CCCCN21 57.1%
CN(C)CC#Cc1ccc([C@H]2[C@H](CO)N3CCCCN(CC4CC4)C[C@@H]23)cc1 65.4%
Cc1cccc(NC(=S)NC23CN4CN(CN(C4)C2)C3)c1 82.8%
COc1cccc2sc(N(CCCN(C)C)C(=O)C(c3ccccc3)c3ccccc3)nc12 56.2%
CCN1CCN(CCNC(=O)c2ccc(/C=C3/Sc4ccccc4N(Cc4cccc(C)c4)C3=O)cc2)CC1 51.6%
C[C@@H]1CN([C@@H](C)CO)C(=O)c2cc(NS(=O)(=O)c3cn(C)cn3)ccc2O[C@@H](C)CCCCO[C@H]1CN(C)S(=O)(=O)c1cccs1 99.3%
C[C@@H]1CN([C@H](C)CO)C(=O)c2cc(NS(=O)(=O)c3ccc(Cl)cc3)ccc2O[C@@H](C)CCCCO[C@H]1CN(C)Cc1ccccc1 64.2%
COc1ccc(C#Cc2ccc3c(c2)[C@]2(C(=O)N3)[C@H](c3ccccc3OCCO)N3[C@H](c4ccccc4)[C@H](c4ccccc4)OC(=O)[C@H]3[C@@H]2C(=O)N2CCCCCCC2)cc1 55.6%
COc1ccc2[nH]c3c(C)c4cc[n+](C)cc4c(C)c3c2c1 94.3%
CCC1CCCCN1CCCNC(=O)c1cc2c(Cl)nc3ccccc3c2s1 (stereo not given) 64.2%
CCCN(C)C[C@@H]1OCCCC[C@@H](C)Oc2ccc(NC(=O)Nc3ccc(C(F)(F)F)cc3)cc2C(=O)N([C@H](C)CO)C[C@H]1C 61.7%
CC(=O)Nc1ccc(Nc2c3ccccc3nc3ccccc23)cc1 91.2%
